In test [1] the test system is Plasmodium falciparum Sir2 (PF13_0152, Sir2A). In words: Plasmodium falciparum Sir2A binding compounds – biochemical, small-molecule microarray, 635 nm fluorescence, primary screen (AID 1098).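 Further: score merges spot fluorescence intensity with its signal-to-noise ratio.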 The following applies: fluorescence 635 nm, higher = more signal.
Test [2] is described as follows: probe aDKK1 binding to arrayed compounds – biochemical, biotinylated probe, 635/667 nm fluorescence, primary screen (AID 1099).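 Further: score merges 667nm spot fluorescence with signal to noise across triplicate slides; reference of the scale not given here.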 The settings on record: small-molecule microarray, higher = more signal.
Test [3] is described as follows: probe aCHRDL2 binding to arrayed compounds – biochemical, biotinylated probe, 635/667 nm fluorescence, primary screen (AID 1100). The following applies: small-molecule microarray, higher = more signal.
A short description of test [4]: change in splice reporter luminescence, either direction, cell-based, HEK293, spliceosome inhibition project, primary screen (AID 1101).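 Further: HEK293 cells carrying a splicing-competent luciferase reporter gene; test concentration not given here.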 The settings on record: HEK293 splicing luciferase reporter, 24 h, higher = more signal, called active from +8 up or from −8 down.
The target of test [5] is Fibroblast growth factor 10 (Homo sapiens) (UniProt O15520). In words: compounds binding fibroblast growth factor 10 – biochemical, small-molecule microarray, 635 nm fluorescence, primary screen (AID 1102). The settings on record: FGF10 binding, fluorescence 635 nm, higher = more signal.
Test [6] has as its system glycogen synthase kinase-3 (GSK3A per assay name; protocol says GSK3B). In words: compounds binding glycogen synthase kinase-3 – biochemical, small-molecule microarray, 635 nm fluorescence, GSK3A, primary screen (AID 1103). Further: the record names both GSK3A and GSK3B. The settings on record: fluorescence 635 nm, higher = more signal.
Test [7] addresses Epidermal growth factor receptor (Homo sapiens) (UniProt P00533). Briefly: compounds binding epidermal growth factor receptor – biochemical, small-molecule microarray, 635 nm fluorescence, primary screen (AID 1104).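 Further: score merges 667 nm emission intensity with spot signal to noise over triplicate slides.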 The following applies: EGFR binding, higher = more signal.
Test [8] has as its target Follistatin-related protein 3 (Homo sapiens) (UniProt O95633). Briefly: compounds binding follistatin-related protein 3 – biochemical, small-molecule microarray, 635 nm fluorescence, primary screen (AID 1105).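 Further: score merges emission near 667 nm and signal to noise per printed spot across three slides.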 The following applies: FSTL3 binding, higher = more signal.
Test [9] deals with Dickkopf-related protein 1 (Homo sapiens) (UniProt O94907). Briefly: small molecules binding DKK1 protein – biochemical, small-molecule microarray, 635 nm fluorescence scan, primary screen (AID 1106).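 Further: score merges emission near 667 nm with signal to noise over three replicate slides.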 The following applies: higher = more signal.
The subject of test [10] is Inhibin beta A chain (activin A). Briefly: small molecules binding activin A – biochemical, small-molecule microarray, 635 nm fluorescence scan, primary screen (AID 1107).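 Further: mouse activin A protein probed at 4.33 µg/mL on printed slides; score merges bound-protein fluorescence near 667 nm with spot signal-to-noise.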 The settings on record: INHBA, higher = more signal.

Active and inactive are the calls of the source.

Dickkopf-related protein 1 (Homo sapiens), sequence (O94907 whole entry, looked up): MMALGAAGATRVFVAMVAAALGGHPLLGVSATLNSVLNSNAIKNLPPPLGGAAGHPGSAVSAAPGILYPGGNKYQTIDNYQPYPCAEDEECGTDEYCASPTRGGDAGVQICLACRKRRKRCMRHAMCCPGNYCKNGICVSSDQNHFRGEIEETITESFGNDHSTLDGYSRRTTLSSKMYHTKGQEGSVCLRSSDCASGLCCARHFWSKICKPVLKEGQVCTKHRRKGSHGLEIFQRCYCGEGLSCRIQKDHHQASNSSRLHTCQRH
Epidermal growth factor receptor (Homo sapiens), sequence (P00533 whole entry, looked up): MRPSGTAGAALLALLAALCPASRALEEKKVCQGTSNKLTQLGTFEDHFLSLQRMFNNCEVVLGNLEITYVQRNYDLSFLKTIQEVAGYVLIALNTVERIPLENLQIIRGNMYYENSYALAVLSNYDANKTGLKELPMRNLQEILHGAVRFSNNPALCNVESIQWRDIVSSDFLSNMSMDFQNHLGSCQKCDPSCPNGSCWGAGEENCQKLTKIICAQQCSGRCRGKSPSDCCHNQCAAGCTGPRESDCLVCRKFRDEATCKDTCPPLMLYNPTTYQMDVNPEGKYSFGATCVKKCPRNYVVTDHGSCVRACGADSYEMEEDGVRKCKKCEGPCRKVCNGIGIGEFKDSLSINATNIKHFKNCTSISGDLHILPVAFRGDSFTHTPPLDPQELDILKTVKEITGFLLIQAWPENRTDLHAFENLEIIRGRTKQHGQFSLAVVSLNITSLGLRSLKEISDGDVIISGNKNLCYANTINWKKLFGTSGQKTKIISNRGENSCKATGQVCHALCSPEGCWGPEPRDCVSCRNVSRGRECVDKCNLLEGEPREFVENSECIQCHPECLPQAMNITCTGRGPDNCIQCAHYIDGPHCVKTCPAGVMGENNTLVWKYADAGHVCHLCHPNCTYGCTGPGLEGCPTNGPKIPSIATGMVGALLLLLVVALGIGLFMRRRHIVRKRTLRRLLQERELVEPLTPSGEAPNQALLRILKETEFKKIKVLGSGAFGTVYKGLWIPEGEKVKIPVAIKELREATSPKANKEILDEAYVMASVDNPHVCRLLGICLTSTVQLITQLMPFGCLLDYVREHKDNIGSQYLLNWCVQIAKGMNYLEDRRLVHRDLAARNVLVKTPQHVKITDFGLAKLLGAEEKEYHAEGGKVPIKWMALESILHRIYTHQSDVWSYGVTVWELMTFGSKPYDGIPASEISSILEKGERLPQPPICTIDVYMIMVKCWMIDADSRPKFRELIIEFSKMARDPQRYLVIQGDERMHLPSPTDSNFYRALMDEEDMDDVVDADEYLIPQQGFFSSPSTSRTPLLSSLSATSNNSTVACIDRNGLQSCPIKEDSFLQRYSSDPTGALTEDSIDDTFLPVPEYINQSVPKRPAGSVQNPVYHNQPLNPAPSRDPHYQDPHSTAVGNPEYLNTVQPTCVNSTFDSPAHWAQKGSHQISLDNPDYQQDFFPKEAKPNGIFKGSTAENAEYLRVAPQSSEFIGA
Fibroblast growth factor 10 (Homo sapiens), sequence (O15520 whole entry, looked up): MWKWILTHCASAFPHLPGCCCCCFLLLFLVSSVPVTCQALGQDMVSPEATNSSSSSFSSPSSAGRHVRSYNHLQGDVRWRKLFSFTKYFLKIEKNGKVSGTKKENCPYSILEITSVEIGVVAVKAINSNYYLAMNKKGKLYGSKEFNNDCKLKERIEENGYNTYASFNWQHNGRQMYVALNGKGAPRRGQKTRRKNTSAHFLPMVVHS
Follistatin-related protein 3 (Homo sapiens), sequence (O95633 whole entry, looked up): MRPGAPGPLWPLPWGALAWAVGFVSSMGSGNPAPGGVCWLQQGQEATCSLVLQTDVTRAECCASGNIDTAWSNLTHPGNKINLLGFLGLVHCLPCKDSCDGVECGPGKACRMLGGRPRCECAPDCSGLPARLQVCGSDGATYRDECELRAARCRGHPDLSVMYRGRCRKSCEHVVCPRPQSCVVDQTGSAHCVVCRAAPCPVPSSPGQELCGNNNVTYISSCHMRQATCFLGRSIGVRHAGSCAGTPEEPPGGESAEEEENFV

Regarding `CCOc1cc(C(O)C2C=CC3C(=O)N(c4ccccc4)C(=O)C3N2Nc2ccc(C#N)cc2)ccc1O` (stereo not given), the composite z-score in test [1] was 0.146; in test [2], 1.3; in test [3], 0.643; in [5], 0.0415; in test [6], -0.0102; in test [7], -0.209. Further, the composite z-score in test [8] was 0.472; in [9], -0.454; in [10], 0.713. Further, in test [4], the z-score was 0.751 (inactive).
With `COC(=O)C1=CC(CCCO)=CC(C2CC2)N(C)C=C1C(=O)OC` (stereo not given), the composite z-score is 0.948 in [1]; -0.302 in [2]; 0.41 in test [3]; -0.259 in test [5]; -0.302 in [6]; -0.0025 in [7]. In addition, the composite z-score in test [8] was 0.481; in test [9], -0.673; in test [10] it was 0.576. In [4], the z-score is -0.519 (inactive).
For `CCCC[C@@H]1C[C@H]1[C@@H](NC(=O)Cc1ccccc1)c1ccc(-c2ccccc2)cc1`, the composite z-score in test [1] is -0.146; in test [2], -0.0423; in [3], 0.712; in [5], 0.0191; in [6], 0.117; in test [7], 0.172. Also, the composite z-score was 0.135 in test [8], -0.46 in test [9] and 0.685 in test [10]. For the same molecule, the z-score in [4] is -1.26 (inactive).
As to `COc1ccc([Si](C)(C)[C@H]2[C@H](CCO)O[C@@]3(C(=O)N(Cc4cccc(N5C(=O)COc6ccccc65)c4)c4ccccc43)[C@@H]2C)cc1`, the composite z-score was 0.957 in test [1]; 0.0114 in [2]; 0.122 in test [3]; -0.222 in test [5]; -0.585 in test [6]; -0.686 in test [7]. The composite z-score is 0.0253 in [8], 0.125 in [9] and -0.348 in test [10]. Besides, the z-score in test [4] was -2.17 (inactive).
On to `C=C(/C(=C/C[C@@H](OC(C)=O)c1cccc(OCCO)c1)c1cc(C(=O)OC)ccc1OC)C(C)C`, for which the composite z-score in [1] was 0.628; in test [2] it was 0.153; in test [3], -0.0171; in [5], 0.855; in test [6] it was -0.298; in test [7], -0.122. Moreover, the composite z-score in test [8] was 0.533; in test [9] it was -0.35; in test [10], 0.632. Further, the z-score in [4] was -0.0584 (inactive).
`O=C1O[C@H](c2ccccc2)[C@H](c2ccccc2)N2[C@H]1[C@@H](C(=O)N1CCN(c3ncccn3)CC1)[C@]1(C(=O)Nc3ccc(C#CC4(O)CCCCCC4)cc31)[C@H]2c1ccc(OCCO)cc1`: the composite z-score in test [1] was 1.82; in [2], 0.695; in test [3] it was 0.731; in [5], 1.45; in [6], 1.33; in test [7] it was 1.38. The composite z-score in test [8] was determined as 1.21; in test [9] it was 1.42; in test [10], 0.86. For the same molecule, the z-score in test [4] is -0.604 (inactive).
Consider `COCCCNC(=O)[C@]1(CCS(=O)(=O)c2ccccc2)N=C(c2ccc(OCCCO)cc2)O[C@@H]1c1ccccc1N=[N+]=[N-]`, for which the composite z-score in test [1] came out at 1.47; in test [2] it was 1.1; in [3] it was 0.698; in [5], 1.16; in [6] it was 1.29; in [7] it was 0.151. Further, the values for the composite z-score in test [8], in [9] and in test [10] were 0.735, -0.262 and 0.963, respectively. The z-score in test [4] was 0.409 (inactive).
For `CC(C)C[C@@H]1NC(=O)[C@@H]2C[C@H](C(=O)NCCCCCN)[C@H](c3ccc(O)cc3)N2C1=O`, the composite z-score stood at 0.311 in [1]; 0.283 in [2]; 0.403 in test [3]; 0.843 in test [5]; 1.31 in [6]; 0.0233 in test [7]. The composite z-score in test [8] was 1.26; in test [9], 0.93; in [10], 0.585. Moreover, the z-score in test [4] is 0.103 (inactive).
As for `CCOC(=O)c1ccc(NC(=O)O[C@H]2[C@H](OC(=O)Nc3ccc4c(c3)OCO4)[C@H](OC(=O)Nc3ccc4c(c3)OCO4)[C@@H](OC)O[C@@H]2CO)cc1`, the composite z-score in test [1] was found to be 1.56; in test [2] it was 0.901; in [3], 0.944; in [5] it was 1.33; in test [6], 1.33; in test [7], 0.517. Also, the figures for the composite z-score in test [8], in [9] and in [10] were 1.39, 1 and 0.673, respectively. In addition, in test [4], the z-score was 0.646 (inactive).
With `Cc1ccc(S[C@]2(C(=O)NCC(F)(F)F)CC(=O)N(C3CCCCC3)[C@@H]2c2ccc(CO)cc2I)cc1`, the composite z-score worked out at 0.894 in [1]; 0.119 in [2]; 0.408 in [3]; 0.919 in [5]; 1.24 in test [6]; 0.395 in [7]. For the same molecule, the composite z-score in [8] is 0.914; in [9], 0.133; in test [10], 0.469. Further, the z-score in [4] was -0.635 (inactive).
On to `COCCOC(=O)N1C(=O)[C@@]2(c3cc(C#Cc4ccc(OC)cc4)ccc31)[C@H](C(=O)Nc1nc3ccccc3s1)[C@H]1C(=O)O[C@H](c3ccccc3)[C@H](c3ccccc3)N1[C@@H]2c1ccc(O)cc1`, for which the composite z-score in [1] is 1.48; in test [2] it was 0.166; in test [3], -0.0767; in [5], 1.39; in [6], 1.29; in test [7], 0.571. In addition, the composite z-score was 1.24 in [8], 0.875 in test [9] and 0.318 in test [10]. Moreover, in [4], the z-score is -0.591 (inactive).
As for `COc1ccc([Si](C)(C)[C@@H]2[C@@H](CC(=O)N3Cc4ccccc4C[C@H]3CO)O[C@]3(C(=O)N(C)c4ccccc43)[C@H]2C)cc1`, the composite z-score was 1.22 in test [1]; 0.405 in test [2]; -0.174 in test [3]; 1.15 in test [5]; 1.3 in [6]; 1.05 in test [7]. In addition, the composite z-score in test [8] came out at 1.48; in test [9] it was 0.874; in test [10], 0.916. Also, the z-score in [4] is -1.42 (inactive).
Turning to `OCCCC1=CC(c2ccc(CN3CCCC3)cc2)N(Cc2sc3ccccc3c2Cl)CC1` (stereo not given), the composite z-score in test [1] amounted to 1.39; in [2] it was 0.14; in test [3] it was 0.504; in [5], 1.03; in test [6], 1.3; in [7], 0.62. For the same molecule, the composite z-score in [8] stood at 0.854; in [9] it was 0.771; in [10] it was 1.41. Also, in test [4], the z-score is -1.07 (inactive).
Turning to `CCCCCCc1nc(C2CC2)cc2c1[Si](C(C)C)(C(C)C)OC2`, the composite z-score in test [1] was -0.552; in [2] it was -0.226; in test [3], -0.144; in test [5], -0.729; in test [6], -0.461; in [7] it was -0.375. The composite z-score in test [8] was -0.762; in test [9], -0.356; in test [10], 0.819. For the same molecule, in test [4], the z-score is -1.71 (inactive).

The record behind these values is PubChem BioAssay.
